Shown are actives, neighbours in structure and some others; about 1.1% of the full set was active somewhere.
CCHF vOTU inh-1: CCHFV vOTU protease inhibition; Pep-AMC fluorescence; inhibition, % at 11.5 µM; actives 0.55% (n = 370,000); AID 651958; also: 0% = vehicle wells with enzyme and 100% = no enzyme wells
Mtb bLac sens: beta-lactam sensitization of Mtb H37Rv | AID 434955 | M. tuberculosis H37Rv growth with meropenem, percent inhibition | actives 0.27% (n = 330,000) | inhibition, % at 25 µM; call rule not given here;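 also: growth measured after seven days incubation then overnight dye step; 0% = bacteria only wells and 100% = bacteria with antibiotic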
BJeLR lethal: kills HRASV12-expressing BJeLR cells; actives 0.17% (n = 300,000); inhibition, % (test concentration not listed); BJeLR (HRASV12) viability, CellTiter-Glo ATP luminescence, 48 h; in the data active = inhibition above about 50%; inconclusive = no clear call, values can overlap the other calls
Mtb BioA inh: inhibitors of Mycobacterium tuberculosis BioA enzyme. actives 0.096% (n = 360,000). purified M. tuberculosis BioA enzyme, plate reader. inhibition, % at 9.99 µM. AID 602481; in the data active = inhibition above about 40%; inconclusive = no clear call, values can overlap the other calls
Yp Topo-I inh: Y. pestis Topo-I inhibition via cleavage products. activity, % at 10 µM. AID 504884. Y. pestis Topo-I cleavage product accumulation, plate reader. actives 0.064% (n = 360,000); in the data active = activity above about 50%, passing the limit was not always enough; inconclusive = no clear call, values can overlap the other calls
RecA intein inh: blocks M. tuberculosis RecA intein splicing. AID 2221. P9WHJ3. inhibition, % (test concentration not listed). actives 0.75% (n = 290,000). cell-free RecA intein splicing, fluorescence; in the data active = inhibition above about 30%; inconclusive = no clear call, values can overlap the other calls;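 also: 0% = vehicle wells and 100% = reference inhibitor control wells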
Target sequence (P9WHJ3 whole entry, looked up): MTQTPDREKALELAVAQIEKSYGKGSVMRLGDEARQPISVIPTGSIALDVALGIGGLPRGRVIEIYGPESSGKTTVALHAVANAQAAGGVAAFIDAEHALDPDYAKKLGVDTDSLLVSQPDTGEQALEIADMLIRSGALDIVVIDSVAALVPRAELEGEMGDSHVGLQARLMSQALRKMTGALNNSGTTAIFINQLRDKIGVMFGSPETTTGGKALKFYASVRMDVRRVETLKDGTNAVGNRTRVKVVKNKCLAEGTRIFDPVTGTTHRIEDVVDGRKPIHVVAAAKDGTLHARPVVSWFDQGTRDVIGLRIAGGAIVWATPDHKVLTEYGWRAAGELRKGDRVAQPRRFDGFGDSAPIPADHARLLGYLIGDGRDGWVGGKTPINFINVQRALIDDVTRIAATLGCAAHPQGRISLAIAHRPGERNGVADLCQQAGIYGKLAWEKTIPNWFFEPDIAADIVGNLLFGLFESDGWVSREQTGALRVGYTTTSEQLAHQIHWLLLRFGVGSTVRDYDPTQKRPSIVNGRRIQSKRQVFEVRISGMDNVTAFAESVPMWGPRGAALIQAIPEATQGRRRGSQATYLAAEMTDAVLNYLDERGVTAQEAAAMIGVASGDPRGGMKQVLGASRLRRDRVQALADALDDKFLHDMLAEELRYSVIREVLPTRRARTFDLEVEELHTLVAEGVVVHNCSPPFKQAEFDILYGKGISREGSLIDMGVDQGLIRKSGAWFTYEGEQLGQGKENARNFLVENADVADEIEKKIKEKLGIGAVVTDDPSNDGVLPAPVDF
CCHF vOTU inh-2: confirmation of CCHF virus vOTU protease inhibitors | shares compounds with CCHF vOTU inh-1 | Recombinant CCHFV vOTU, Pep-AMC fluorescence | inhibition, % at 11.5 µM | actives 17% (n = 1,900) | AID 686976
Numbers without * were called inactive; ? = inconclusive; nt = no result shown. Rule as the data show it, unless noted: active = inhibition above about 30%; inactive = the rest.

SMILES | CCHF vOTU inh-1 | Mtb bLac sens | BJeLR lethal | Mtb BioA inh | Yp Topo-I inh | RecA intein inh | CCHF vOTU inh-2
CSc1nc(-c2ccco2)nn1S(C)(=O)=O | 36.1* | 4.0 | -9.6 | -0.3 | 1.4 | -0.6 | 27.9
CCS(=O)(=O)Nc1ccc2c(c1)C(=O)N(C)[C@H]1CC[C@@H](CC(=O)N[C@@H]3CCN(Cc4ccccc4)C3)O[C@@H]1CO2 | nt | nt | nt | -0.3 | nt | nt | nt
O=C(C[C@H]1C=C[C@H](NC(=O)Nc2ccccc2)[C@H](CO)O1)NCc1cccc(F)c1 | nt | nt | nt | -2.1 | nt | nt | nt
COc1ccccc1N1CCN(C(=O)C2CCN(C(=O)c3ccccc3Cl)CC2)CC1 | 31.2* | 3.7 | -4.7 | -0.8 | 17.1 | -0.1 | -6.6
COc1ccccc1-c1cn(CC[C@H]2CC[C@H](NC(=O)C3CC3)[C@H](CO)O2)nn1 | nt | nt | nt | -0.8 | nt | nt | nt

From PubChem
